Some test systems named below: NCI-H23 lung; NCI-H226 lung; NCI-H322M lung; HOP-62 NSCLC; NCI-H460 lung; HOP-92 NSCLC; NCI-H522 lung; A549/ATCC NSCLC; 786-0 renal; DU-145 prostate; K-562 leukemia; MALME-3M melanoma; MDA-MB-231 breast; RXF 393 renal; SF-268 CNS; SF-295 CNS; SF-539 CNS; UACC-257 melanoma; M14 melanoma; COLO 205 colon.
What all share (assay): NCI-60 one-dose screen, 48 h (100 = growth as untreated, 0 = no growth, -100 = all killed)
Details in all cases: 10 µM unless noted

Compounds without any hit were thinned out: in the full panel of roughly 83,000, 20% have a hit.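 Note: values are percent growth. 100 is the growth of untreated cells, values between 100 and 0 indicate rising inhibition; between -100 and 0 indicates cell death.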 A number with no mark means an inactive call. Active and inactive are the calls of the source. The calls were made as follows: active = growth percent below 10; inactive = the rest.

With `O=C1CCC(C(=O)NCCNCCNC(=O)C2CCC(=O)N2)N1` (configuration not stated), the growth in the test on NCI-H23 lung is 106%; with NCI-H226 lung, 97.7%; in the test with NCI-H322M lung it was 104%; in the test with HOP-62 NSCLC it was 93.7%; with NCI-H460 lung it was 102%; with HOP-92 NSCLC, 80.6%. Besides, the growth in the test on NCI-H522 lung is 72.5%; in the test on A549/ATCC NSCLC, 88.4%; in the test on 786-0 renal, 101%; in the test with DU-145 prostate, 109%; with K-562 leukemia, 101%; in the test with MALME-3M melanoma, 105%. The growth in the test with MDA-MB-231 breast is 121%; in the test on RXF 393 renal, 101%; in the test with SF-268 CNS, 100%; in the test on SF-295 CNS, 100%; in the test with SF-539 CNS, 102%; in the test on UACC-257 melanoma it was 93%. In addition, the growth in the test on M14 melanoma was 96.5%.

Turning to `CCCCC[C@H](O)C/C=C1/C(=O)C=C[C@@H]1C/C=C\CCCC(=O)OC`, the growth is 67.9% with NCI-H23 lung; 70.4% with NCI-H226 lung; 79.7% with NCI-H322M lung; 34% with HOP-62 NSCLC; 46.8% in the test with NCI-H460 lung; 108% in the test on HOP-92 NSCLC. The growth was 30.4% in the test on NCI-H522 lung; 72% in the test with A549/ATCC NSCLC; 44% with 786-0 renal; 62.8% in the test with COLO 205 colon; 53.2% with DU-145 prostate; 5.84% (active) with K-562 leukemia. The growth was 107% with MALME-3M melanoma; 70.8% in the test on RXF 393 renal; 34.9% with SF-268 CNS; 82.2% in the test with SF-295 CNS; 91.3% in the test on SF-539 CNS; 74.5% with UACC-257 melanoma. The growth in the test on M14 melanoma is 13.6%.

Take `COc1ccc2c(c1)nc(NNC(=O)c1cnccn1)c1cccn12`: the growth in the test on NCI-H23 lung was 33.4%; in the test on NCI-H226 lung, 39.3%; in the test with NCI-H322M lung, 28.5%; with HOP-62 NSCLC, 28.6%; in the test on NCI-H460 lung, 7.94% (active); in the test with HOP-92 NSCLC, 64.3%. Also, the growth is 9.5% (active) with NCI-H522 lung; 24.6% in the test with A549/ATCC NSCLC; 26.1% with 786-0 renal; 31.1% with DU-145 prostate; 13.9% in the test with K-562 leukemia; 46.3% in the test on MALME-3M melanoma. For the same molecule, the growth in the test on MDA-MB-231 breast is 30.4%; in the test on RXF 393 renal, 48%; with SF-268 CNS, 30.4%; in the test on SF-295 CNS, 13.6%; in the test with SF-539 CNS it was 23.5%; in the test with UACC-257 melanoma, 25.7%. The growth in the test on M14 melanoma is 8.27% (active).

For `C=C1C(=O)O[C@H]2[C@H]1CC/C(COC(=O)NCCOCCOCC(=O)Nc1ccc(OC)c(C(N)=O)c1O)=C\CC[C@@]1(C)O[C@@H]21`, the growth is 78.5% with NCI-H23 lung; 89.8% in the test with NCI-H226 lung; 96.9% with NCI-H322M lung; 84% in the test with HOP-62 NSCLC; 95.8% with NCI-H460 lung; 24.2% in the test with HOP-92 NSCLC. The growth was -11% (active) with NCI-H522 lung; 84.1% with A549/ATCC NSCLC; 62.1% with 786-0 renal; 76.9% in the test with DU-145 prostate; 25.6% in the test with K-562 leukemia; 62.1% in the test on MALME-3M melanoma. Further, the growth in the test with MDA-MB-231 breast was 52%; in the test on RXF 393 renal, -9.54% (active); in the test with SF-268 CNS, 81.9%; in the test on SF-295 CNS, 97.7%; in the test on SF-539 CNS, 37%; in the test with UACC-257 melanoma it was 57.1%. Further, the growth with M14 melanoma was 60.4%.

Regarding `Cc1c(C(=O)N[C@@H](Cc2ccccc2)C(=O)C(=O)NCc2ccc(F)cc2)[nH]c2ccccc2c1=O`, the growth in the test on NCI-H23 lung was 101%; in the test with NCI-H226 lung it was 89%; in the test on NCI-H322M lung it was 98.8%; with HOP-62 NSCLC it was 106%; with NCI-H460 lung, 56.9%; with HOP-92 NSCLC, 94.4%. Also, the growth with NCI-H522 lung is 91.4%; in the test with A549/ATCC NSCLC, 97.3%; in the test on 786-0 renal it was 102%; with DU-145 prostate it was 105%; in the test with K-562 leukemia, 84.2%; in the test on MALME-3M melanoma it was 102%. For the same molecule, the growth is 100% in the test with MDA-MB-231 breast; 103% with RXF 393 renal; 97.4% with SF-268 CNS; 105% with SF-295 CNS; 101% in the test on SF-539 CNS; 101% in the test on UACC-257 melanoma. The growth in the test on M14 melanoma was 103%.

As for `C=C1CC[C@@]2(C#N)[C@H]3[C@H](CC[C@@H]2C)[C@@H](C)C[C@@H](CC(C)(C)C#N)[C@H]13`, the growth in the test on NCI-H23 lung is 44.1%; in the test on NCI-H226 lung, 62.7%; with NCI-H322M lung it was 90.2%; in the test with HOP-62 NSCLC it was 41.9%; with NCI-H460 lung it was 22.8%; with HOP-92 NSCLC, -16.9% (active). In addition, the growth in the test on NCI-H522 lung is 47.7%; in the test with A549/ATCC NSCLC, 42.9%; in the test on 786-0 renal, 43%; with DU-145 prostate, 45.4%; in the test with K-562 leukemia it was 9.97% (active); in the test with MALME-3M melanoma, 103%. Moreover, the growth in the test on MDA-MB-231 breast is 61.3%; in the test with RXF 393 renal, 86.2%; in the test on SF-268 CNS, 47%; in the test on SF-295 CNS, 14.4%; in the test with SF-539 CNS, 43.9%; in the test on UACC-257 melanoma, 71.9%. Moreover, in the test on M14 melanoma, the growth is 20.9%.

For `COC(=O)CCC/C=C\C[C@H]1C=CC(=O)/C1=C/C[C@@H](O)CCc1cccc(C(F)(F)F)c1`, the growth in the test with NCI-H23 lung was -13.7% (active); with NCI-H226 lung, -48.4% (active); in the test on NCI-H322M lung it was -14.3% (active); in the test with HOP-62 NSCLC, -47.3% (active); in the test on NCI-H460 lung it was -41.8% (active); in the test with HOP-92 NSCLC it was -37.1% (active). The growth with NCI-H522 lung was -75.1% (active); in the test with A549/ATCC NSCLC, -24.2% (active); with 786-0 renal, -61.1% (active); in the test with COLO 205 colon, -49.3% (active); with DU-145 prostate it was 2.5% (active); in the test on K-562 leukemia, 1.71% (active). For the same molecule, the growth in the test on MALME-3M melanoma is 58.4%; with RXF 393 renal, -73.5% (active); in the test on SF-268 CNS, -2.42% (active); in the test on SF-295 CNS, -21.1% (active); with SF-539 CNS, -14.1% (active); in the test with UACC-257 melanoma, -6.49% (active). In addition, in the test on M14 melanoma, the growth is -32.4% (active).

For `N#Cc1c(-c2ccc(Cl)cc2)nc(NCCO)[nH]c1=O`, the growth was 94.3% in the test with NCI-H23 lung; 101% in the test on NCI-H226 lung; 94.4% in the test with NCI-H322M lung; 88.6% with HOP-62 NSCLC; 114% in the test with NCI-H460 lung; 92.3% in the test on HOP-92 NSCLC. Further, the growth in the test with NCI-H522 lung is 95.9%; in the test with A549/ATCC NSCLC, 93.9%; in the test with 786-0 renal, 101%; in the test with COLO 205 colon, 106%; in the test with DU-145 prostate it was 104%; in the test with K-562 leukemia it was 103%. Further, the growth in the test with MALME-3M melanoma was 98.8%; in the test with RXF 393 renal it was 116%; in the test with SF-268 CNS it was 89.6%; in the test with SF-295 CNS, 95.3%; in the test with SF-539 CNS, 95.9%; in the test on UACC-257 melanoma, 107%. The growth in the test on M14 melanoma is 94.6%.

The values above are taken from PubChem BioAssay (NCI).
